Experimental data from PubChem BioAssay (Tox21).
Unmarked numbers belong to inactive results. Results filed as inconclusive are left out. Entries that show only a call come without a potency. Calls of active or inactive are those of the source. Unless noted, calls come from the whole dose curve.

Columns and labels:
[1] = Nuclear factor erythroid 2-related factor 2/antioxidant responsive element (Nrf2/ARE) small molecule agonists: qHTS cell viability counter screen in human keratinocytes (AID 1919968; active = well fitted curve in the direction sought with a large enough effect in the repeat runs; an effect the other way counts as inactive or inconclusive; note: nearly all actives have a fitted effect of over 55% in size)
Summary of the method: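 After a 5 h attachment period, ARE-reporter keratinocytes were dosed with compounds in DMSO and then cultured 23 h at 37 C. Cell viability came from CellTiter-Fluor signal read after a further 1 h.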

[2] = Nuclear factor erythroid 2-related factor 2/antioxidant responsive element (Nrf2/ARE) small molecule agonists: luciferase reporter gene qHTS assay in human keratinocytes (AID 1919969); note: nearly all actives have a fitted effect of over 35% in size
[3] = target: Gonadotropin-releasing hormone receptor (Homo sapiens) (UniProt P30968); assay: Human gonadotropin-releasing hormone receptor (GnRHR) small molecule agonists, calcium flux assay in GnRHR-HEK293 cells (AID 1920063); note: nearly all actives have a fitted effect of over 35% in size
Summary of the method: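 We seeded human GnRHR-expressing HEK293 cells for 18 hours, loaded them with calcium dye for an hour at 37 C, added test compounds, and recorded fluorescence intensity kinetically for three minutes.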

[4] = target: KiSS-1 receptor (Homo sapiens) (UniProt Q969F8); assay: Human kisspeptin (KISS1R) small molecule agonists, calcium flux assay in KISS1R-HEK293 cells (AID 1920064; active = well fitted curve in the direction sought with a large enough effect in the repeat runs; an effect the other way counts as inactive or inconclusive)
Summary of the method: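 Kinetic calcium assay, 1 s sampling over 3 min at Ex/Em 480/540, in HEK293 cells engineered with human KISS1R; compounds delivered in DMSO after 1 h dye loading.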

[5] = G protein-coupled receptor (GPCR) small molecule agonists, calcium flux assay: HEK293 wild type cell line counter screen (AID 1920065)
Summary of the method: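 Calcium-sensitive dye, loaded 1 h at 37 C into cells cultured 18 h, reports compound-evoked calcium release as fluorescence (Ex/Em 480/540), measured over 3 min. Agonist mode; 15-point titrations, triplicate.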

[6] = p53 small molecule agonists, cell-based qHTS assay with human liver microsomes (AID 1963577);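 note: p53 response element beta-lactamase reporter cells with liver microsomes plus NADPH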
Summary of the method: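 HLM-supplemented p53RE-bla reporter assay: 16 h compound exposure at 37 C, microsomes and NADPH each 0.5 mg/mL final, read by fluorescence intensity.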

[7] = p53 small molecule agonists, cell-based qHTS assay with rat liver microsomes (AID 1963578)
Summary of the method: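 Quantitative HTS of the Tox21 10K library: p53RE-bla cells, rat liver microsomes plus NADPH at 0.5 mg/mL final each, 16 h at 37 C, beta-lactamase fluorescence detection.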

[8] = p53 small molecule agonists, cell-based qHTS assay with human liver microsomes: qHTS cell viability counter screen (AID 1963579); note: nearly all actives have a fitted effect of over 45% in size
Summary of the method: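 Viability of p53RE-bla cells is measured as CellTiter-Glo luminescence following a 16 h, 37 C incubation with compound, liver microsomes from human donors and NADPH.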

[9] = p53 small molecule agonists, cell-based qHTS assay with rat liver microsomes: qHTS cell viability counter screen (AID 1963580); note: nearly all actives have a fitted effect of over 45% in size
Summary of the method: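 p53RE-bla HCT-116 cells were exposed 16 h at 37 C to compounds with rat liver microsomes (0.5 mg/mL) and NADPH (0.5 mg/mL). Viability was measured in the same wells as ATP content by CellTiter-Glo luminescence.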

[10] = p53 small molecule agonists, cell-based qHTS assay (AID 1963582; active = well fitted activation curve with a large enough effect in the signal ratio in the repeat runs, not every such curve was filed as active; the % refers to the signal ratio)
Summary of the method: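 In this cell-based concentration-response screen, a p53 response element drives beta-lactamase; cells received DMSO-borne compounds after 5 h culture and were incubated a further 16 h before FRET substrate development.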

[11] = target: 5-hydroxytryptamine receptor 2A (Homo sapiens) (UniProt P28223); assay: 5-hydroxytryptamine receptor 2A (HTR2A) small molecule agonists, cell-based qHTS assay (AID 1963587); note: nearly all actives have a fitted effect of over 30% in size
Summary of the method: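 CHO cells stably expressing human HTR2A, plated 18 h, loaded with calcium dye 1 h at 37 C. Agonist mode: compounds added and intracellular calcium fluorescence recorded kinetically for 2 min at 1 sec intervals.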

[12] = target: Muscarinic acetylcholine receptor M1 (Homo sapiens) (UniProt P11229); assay: Cholinergic receptor muscarinic 1 (CHRM1) small molecule antagonists, cell-based qHTS assay (AID 1963588); note: nearly all actives have a fitted effect of over 40% in size; note: potency is the fitted concentration of half-maximal effect
Summary of the method: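 CHRM1-CHO calcium-flux assay, antagonist mode. Cells were seeded 18 h, dye-loaded 1 h at 37 C and given compound for 5 min at RT, then acetylcholine was added at 50nM. FDSS fluorescence was read 3 min; 15 concentrations, three runs.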

[13] = target: Muscarinic acetylcholine receptor M1 (Homo sapiens) (UniProt P11229); assay: Cholinergic receptor muscarinic 1 (CHRM1) small molecule agonists, cell-based qHTS assay (AID 1963589); note: nearly all actives have a fitted effect of over 35% in size
Summary of the method: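 Measures agonist-induced intracellular calcium rise. Stable human CHRM1 CHO line, 1 h dye load at 37 C, compounds from DMSO, kinetic fluorescence read.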

[14] = cAMP Responsive Elements (CRE) small molecule agonists, cell-based qHTS assay (AID 1963590)
Summary of the method: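 A CRE-responsive beta-lactamase reporter in HEK 293T cells was used. Treatment ran 3 h at 37 C; detection used LiveBLAzer B/G FRET substrate for 2 h at room temperature.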

[15] = target: Beta-2 adrenergic receptor (Homo sapiens) (UniProt P07550); assay: Adrenergic beta2 receptor (ADRB2) small molecule antagonists, cell-based qHTS assay (AID 1963592); note: nearly all actives have a fitted effect of over 50% in size; note: potency is the fitted concentration of half-maximal effect
Summary of the method: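 Cells (CHO, stable ADRB2 overexpression) incubated 18-20hr at 37C; compounds added from DMSO; agonist mix (1nM isoproterenol, 100uM IBMX, 25uM Ro-20-1724) added; 0.5hr RT; d2-cAMP and anti-cAMP-cryptate added; 1hr RT; 665/615 nm read.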

[16] = target: D(2) dopamine receptor (Homo sapiens) (UniProt P14416); assay: Dopamine D2 receptor (DRD2) small molecule agonists, cell-based qHTS assay (AID 1963594); note: nearly all actives have a fitted effect of over 35% in size; note: potency is the fitted concentration of half-maximal effect
Summary of the method: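 HEK293 cells stably expressing human DRD2, pre-treated with PDE inhibitor Ro20-1724 (0.1 mM final) and compound 10 min at room temperature, then stimulated with NKH477 (200nM […]) for 30 min. cAMP read by HTRF (665/620 nm).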

[17] = target: D(2) dopamine receptor (Homo sapiens) (UniProt P14416); assay: Dopamine D2 receptor (DRD2) small molecule antagonists, cell-based qHTS assay (AID 1963595; active = well fitted inhibition curve with a large enough effect in the signal ratio in the repeat runs, with a control signal flat; the % refers to the signal ratio)
Summary of the method: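 HTRF cAMP read-out at 665 and 620 nm emission (340 nm excitation). Antagonist mode: compounds were tested against 12 nM quinpirole in DRD2-HEK293 cells, with 200 nM NKH477 raising cAMP and 0.1 mM Ro20-1724 blocking its breakdown.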

[18] = cAMP Responsive Elements (CRE) small molecule antagonists, cell-based qHTS assay (AID 1963591; active = well fitted inhibition curve with a large enough effect in the signal ratio in the repeat runs, not every such curve was filed as active; the % refers to the signal ratio)
Summary of the method: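 HEK293T cells carrying a CRE-driven beta-lactamase reporter receive compound and NKH477 (0.25 uM final) for 3 h. Fluorescence from LiveBLAzer B/G FRET substrate is read after 2 h at room temperature.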

[19] = target: 5-hydroxytryptamine receptor 2A (Homo sapiens) (UniProt P28223); assay: 5-hydroxytryptamine receptor 2A (HTR2A) small molecule antagonists, cell-based qHTS assay (AID 1963586); note: potency is the fitted concentration of half-maximal effect; nearly all actives have a fitted effect of over 45% in size
Summary of the method: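 Antagonist-mode intracellular calcium assay: DOI (4 nM) added after 5 min compound pre-incubation at room temperature to dye-loaded HTR2A-CHO cells. Fluorescence followed for 3 min, sampled every second.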

Sequence of Muscarinic acetylcholine receptor M1 (Homo sapiens) (P11229 whole entry, looked up): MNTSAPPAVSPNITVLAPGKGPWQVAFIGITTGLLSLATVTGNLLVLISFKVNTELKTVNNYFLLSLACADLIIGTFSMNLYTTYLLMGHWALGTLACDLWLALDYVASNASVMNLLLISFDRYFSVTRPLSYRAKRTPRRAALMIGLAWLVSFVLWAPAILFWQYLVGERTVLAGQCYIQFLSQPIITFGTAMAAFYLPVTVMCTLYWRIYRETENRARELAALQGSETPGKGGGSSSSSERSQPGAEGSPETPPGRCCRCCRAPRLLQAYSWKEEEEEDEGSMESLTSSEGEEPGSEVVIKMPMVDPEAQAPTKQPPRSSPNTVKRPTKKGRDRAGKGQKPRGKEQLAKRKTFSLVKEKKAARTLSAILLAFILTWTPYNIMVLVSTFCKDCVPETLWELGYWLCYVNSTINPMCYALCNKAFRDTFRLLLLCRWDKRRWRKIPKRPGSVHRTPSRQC
Sequence of 5-hydroxytryptamine receptor 2A (Homo sapiens) (P28223 whole entry, looked up): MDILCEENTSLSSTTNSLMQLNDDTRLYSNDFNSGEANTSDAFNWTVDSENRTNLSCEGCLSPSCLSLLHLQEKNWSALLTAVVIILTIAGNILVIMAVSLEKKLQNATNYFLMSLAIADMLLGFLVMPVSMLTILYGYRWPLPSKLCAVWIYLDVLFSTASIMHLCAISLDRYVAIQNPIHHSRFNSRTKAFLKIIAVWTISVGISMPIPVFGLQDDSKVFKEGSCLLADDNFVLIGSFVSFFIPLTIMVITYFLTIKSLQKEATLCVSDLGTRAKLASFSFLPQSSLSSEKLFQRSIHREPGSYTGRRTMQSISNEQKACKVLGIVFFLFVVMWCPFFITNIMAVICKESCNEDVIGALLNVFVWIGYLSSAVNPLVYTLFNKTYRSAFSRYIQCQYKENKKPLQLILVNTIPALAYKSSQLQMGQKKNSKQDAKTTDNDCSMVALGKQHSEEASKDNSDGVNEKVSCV
Sequence of Beta-2 adrenergic receptor (Homo sapiens) (P07550 whole entry, looked up): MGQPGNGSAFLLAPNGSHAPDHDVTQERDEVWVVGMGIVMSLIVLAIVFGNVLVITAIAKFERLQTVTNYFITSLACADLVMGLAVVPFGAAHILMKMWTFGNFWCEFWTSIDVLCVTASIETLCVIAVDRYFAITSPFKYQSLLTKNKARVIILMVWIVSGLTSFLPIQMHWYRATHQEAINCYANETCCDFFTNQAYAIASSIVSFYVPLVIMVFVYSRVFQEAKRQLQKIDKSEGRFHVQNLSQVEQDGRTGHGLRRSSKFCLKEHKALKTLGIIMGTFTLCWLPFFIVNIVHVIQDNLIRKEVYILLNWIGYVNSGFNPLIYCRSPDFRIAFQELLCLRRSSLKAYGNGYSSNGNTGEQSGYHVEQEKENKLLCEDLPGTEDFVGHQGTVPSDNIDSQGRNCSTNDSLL
Sequence of KiSS-1 receptor (Homo sapiens) (Q969F8 whole entry, looked up): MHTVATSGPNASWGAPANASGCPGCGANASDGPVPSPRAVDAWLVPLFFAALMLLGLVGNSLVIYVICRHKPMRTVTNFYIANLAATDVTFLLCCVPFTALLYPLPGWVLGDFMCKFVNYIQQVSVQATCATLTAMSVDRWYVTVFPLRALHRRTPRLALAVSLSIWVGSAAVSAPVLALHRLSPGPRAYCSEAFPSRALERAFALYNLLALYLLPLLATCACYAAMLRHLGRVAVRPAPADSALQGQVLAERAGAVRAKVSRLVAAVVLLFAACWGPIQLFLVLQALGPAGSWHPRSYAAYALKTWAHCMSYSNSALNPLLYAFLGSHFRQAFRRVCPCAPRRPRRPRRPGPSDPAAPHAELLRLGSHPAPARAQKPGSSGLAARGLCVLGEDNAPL
Sequence of D(2) dopamine receptor (Homo sapiens) (P14416 whole entry, looked up): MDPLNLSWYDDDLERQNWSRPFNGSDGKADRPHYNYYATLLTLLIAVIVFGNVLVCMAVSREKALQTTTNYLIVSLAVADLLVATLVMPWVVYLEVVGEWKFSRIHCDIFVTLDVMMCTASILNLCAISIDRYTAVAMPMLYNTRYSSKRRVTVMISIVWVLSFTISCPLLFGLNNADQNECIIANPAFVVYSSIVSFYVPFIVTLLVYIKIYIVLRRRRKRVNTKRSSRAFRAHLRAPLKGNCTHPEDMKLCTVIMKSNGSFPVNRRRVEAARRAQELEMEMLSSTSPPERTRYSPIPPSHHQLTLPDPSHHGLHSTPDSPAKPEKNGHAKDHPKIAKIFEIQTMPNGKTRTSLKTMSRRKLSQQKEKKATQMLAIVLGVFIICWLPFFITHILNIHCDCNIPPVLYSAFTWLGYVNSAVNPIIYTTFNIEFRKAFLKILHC
Sequence of Gonadotropin-releasing hormone receptor (Homo sapiens) (P30968 whole entry, looked up): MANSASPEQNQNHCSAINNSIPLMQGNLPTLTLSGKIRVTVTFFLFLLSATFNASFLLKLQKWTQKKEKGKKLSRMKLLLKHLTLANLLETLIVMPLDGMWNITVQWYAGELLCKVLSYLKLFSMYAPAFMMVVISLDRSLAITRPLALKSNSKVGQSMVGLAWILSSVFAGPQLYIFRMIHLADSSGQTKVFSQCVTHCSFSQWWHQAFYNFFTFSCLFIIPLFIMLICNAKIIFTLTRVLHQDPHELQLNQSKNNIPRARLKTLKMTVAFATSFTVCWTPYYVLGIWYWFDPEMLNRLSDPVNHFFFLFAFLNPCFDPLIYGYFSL

SMILES | Potency [1] | Potency [2] | Potency [3] | outcome [4] | outcome [5] | Potency [6] | Potency [7] | Potency [8] | Potency [9] | Potency [10] | Potency [11] | Potency [12] | Potency [13] | Potency [14] | Potency [15] | Potency [16] | Potency [17] | Potency [18] | Potency [19]
CCOC(=O)C(=O)c1csc(NC=O)n1 | inactive | inactive | inactive | inactive | inactive | inactive | inactive | inactive | inactive | inactive | inactive | inactive | inactive | inactive | inactive | inactive | inactive | – | –
CO[Si](CCCn1c(=O)n(CCC[Si](OC)(OC)OC)c(=O)n(CCC[Si](OC)(OC)OC)c1=O)(OC)OC | inactive | inactive | inactive | inactive | inactive | inactive | inactive | inactive | inactive | inactive | inactive | – | inactive | inactive | inactive | inactive | inactive | inactive | –
CCCCC(CC)COC(=O)COc1ccc(Cl)cc1C (configuration not stated) | inactive | inactive | inactive | inactive | inactive | inactive | inactive | inactive | inactive | inactive | inactive | inactive | inactive | inactive | inactive | inactive | inactive | inactive | –
CC1COc2c(N3CCN(C)CC3)c(F)cc3c(=O)c(C(=O)O)cn1c23 (configuration not stated) | inactive | inactive | inactive | inactive | inactive | inactive | inactive | inactive | inactive | inactive | – | – | – | – | – | – | inactive | inactive | –
CN=C(NC#N)NCCSCc1csc(N=C(N)N)n1 | inactive | inactive | inactive | inactive | inactive | inactive | inactive | inactive | inactive | inactive | inactive | inactive | inactive | inactive | inactive | 19.9 µM (active) | inactive | inactive | –
COC(=O)CCc1ccc(OCC(O)CNC(C)C)cc1 (configuration not stated) | inactive | inactive | inactive | inactive | inactive | inactive | inactive | inactive | inactive | inactive | – | – | – | inactive | 9.44 µM (active) | – | inactive | inactive | –
Cc1c(Cl)cccc1Nc1ccccc1C(=O)O | inactive | inactive | inactive | inactive | inactive | inactive | inactive | inactive | inactive | – | inactive | 4.6 µM (active) | inactive | – | inactive | inactive | inactive | – | 16.3 µM (active)
